Test results from PubChem BioAssay AID1255 (The Scripps Research Institute Molecular Screening Center, 2008).
Out of some 1,200 compounds screened, about 330 (28%) were called active. A selection follows. A number with no mark means an inactive call. No stated cut-off is given here; in the data, active means inhibition above about 17%; inactive means the rest.

These compounds were tested against Neuropeptide Y receptor type 2 (Homo sapiens) (UniProt P49146) (assay: blockade of human NPY-Y2 in cells – HEK293-CNG cells, membrane potential fluorescence, triplicate, counter-screen for NPY-Y1 antagonist project, confirmation (AID 1255;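 further: 0% = DMSO with agonist challenge and 100% = reference antagonist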)). Conditions: antagonism, at 3.6 µM, active compounds read high, cells given NPY, then isoproterenol.
Chain of Neuropeptide Y receptor type 2 (Homo sapiens) (P49146 whole entry, looked up): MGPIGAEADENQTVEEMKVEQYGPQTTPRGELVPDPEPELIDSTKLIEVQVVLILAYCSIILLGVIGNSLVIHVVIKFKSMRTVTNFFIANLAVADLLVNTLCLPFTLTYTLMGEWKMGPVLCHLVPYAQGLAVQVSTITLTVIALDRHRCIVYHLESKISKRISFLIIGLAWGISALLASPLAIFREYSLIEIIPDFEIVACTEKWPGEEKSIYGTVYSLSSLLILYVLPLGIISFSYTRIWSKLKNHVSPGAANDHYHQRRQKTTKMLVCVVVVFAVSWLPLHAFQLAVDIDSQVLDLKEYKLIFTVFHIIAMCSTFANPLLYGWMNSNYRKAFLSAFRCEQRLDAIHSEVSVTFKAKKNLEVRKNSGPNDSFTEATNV
Work on `CCOC(=O)N1CCN(S(=O)(=O)c2ccc(C(=O)Nc3ccc(F)cc3F)cc2)CC1` yielded an inhibition of 10.3%.
With `COC(=O)c1ccc(COC(=O)c2c(C)nn(Cc3ccccc3Cl)c2Cl)o1` the inhibition was 8.24%.
`CCOC1CCCCC1NS(=O)(=O)c1ccc(Cl)cc1` (stereo not drawn) gave an inhibition of 1.15%.
`OC(COCCC12CC3CC(CC(C3)C1)C2)CN1CCCCC1` (stereo not drawn) gave an inhibition of 12.7%.
`CCS(=O)(=O)n1nc(-c2ccccc2)nc1SCc1ccccc1` was tested, and the inhibition was 13.4%.
Compound `c1ccc(-c2ccccc2OCCN2CCCCC2)cc1` has an inhibition of 6.63%.
For `COc1ccc(C(c2nnnn2C2CCCCC2)N2CCN(c3ccccc3F)CC2)cc1` (stereo not drawn), the inhibition was 10.2%.
Work on `CCCOc1ccc2c3c(c(=O)oc2c1OCCC)CCC3` yielded an inhibition of 15.6%.
In the case of `CCC(=O)c1c[nH]c(C(=O)NCC2CCCO2)c1` (stereo not drawn), the inhibition is reported as 2.61%.
For `CN(C)CCCCCN(C)Cc1cc2ccccc2o1`, the inhibition was 14.4%.
For `COc1ccccc1C1C2=C(COC2=O)Nc2cc3c(cc21)OCO3` (stereo not drawn), the inhibition was 10.6%.
`CCCSc1nc(NCc2ccco2)c2c3c(sc2n1)COC(C)(CC)C3` (stereo not drawn) showed an inhibition of 12.4%.
For `CC(C)(C)NCc1cc(Br)ccc1OC1CCCC1`, the inhibition was 10.4%.
With `O=C1c2cccnc2C(Nc2ccc(S(=O)(=O)N3CCCCCC3)cc2)N1Cc1ccccc1` (stereo not drawn) the inhibition was 2.58%.
Work on `O=S(=O)(O)c1nc2ccccc2n1Cc1ccc(Cl)cc1` yielded an inhibition of 5.74%.
`CCCC(=O)Nc1nc2ccc(NC(=O)c3c(F)c(F)c(OC)c(F)c3F)cc2s1` was tested, and the inhibition was 11.5%.
`CC(C)Cn1cnc2c1c(=O)n(CC(O)c1ccccc1)c(=O)n2CC(C)C` (stereo not drawn) gave an inhibition of -0.53%.
`CCOC(=O)c1nn(-c2cccc(C)c2)cc1C(=O)c1ccccc1` showed an inhibition of 6.78%.
Compound `COc1ccc(-c2[nH]nc(-c3ccccc3)c2-c2nc3ccccc3[nH]2)cc1` has an inhibition of 17%.
Work on `CC(Nc1nc(N2CCN(CCO)CC2)nc2ccccc12)c1ccccc1` (stereo not drawn) yielded an inhibition of 10.1%.
For `O=C(CN1CCN(c2ncc(C(F)(F)F)cc2Cl)CC1)Nc1ccc2c(c1)OCO2`, the inhibition was 18.4% (active).
In the case of `O=C(Cc1cccs1)N(CC1CCCO1)C1(C(=O)NC2CCCCC2)CCCCC1` (stereo not drawn), the inhibition is reported as 11.1%.
`O=C(/C=C/c1ccco1)Nc1cccc(-c2nc3ccccc3[nH]2)c1` showed an inhibition of 7.24%.
`Cc1ccc(C(=O)C[n+]2cc(-c3ccccc3)n3c2CCCCC3)cc1` was tested, and the inhibition was 14.5%.
With `COc1cc2c(C(=O)N3CCN(C)CC3)c(CSc3ccccc3)n(C)c2cc1Br` the inhibition was 19.6% (active).
`Cc1cc(C)c2[nH]c(=O)c(CN(Cc3ccccc3)C(=S)NCCCN(C)C)cc2c1` was tested, and the inhibition was 26.7% (active).
For `Cc1ccc(-c2cc(C(=O)N3CCc4ccccc4C3)no2)cc1`, the inhibition was 12.8%.
`Clc1ccccc1-c1cc(COc2ccc3ccccc3c2)no1` was tested, and the inhibition was 18.4% (active).
`CC(=O)N1CC(C)c2scc(C)[n+]2-c2ccccc21` (stereo not drawn) was tested, and the inhibition was 3.05%.
For `Cc1ccc2nc(-c3ccccn3)cc(C(=O)Nc3ccc4c(c3)OCO4)c2c1`, the inhibition was 25.5% (active).
`CCCCCCC(=O)Nc1nc(C)c(-c2csc(Nc3cccc(OC)c3)n2)s1` gave an inhibition of 2.61%.
For `O=C(CSc1nnnn1C1CCCC1)Nc1ccc2c(c1)OCCO2`, the inhibition was 7.69%.
With `Cc1ccc(/C=N/NC(=O)COc2ccccc2-c2ccccc2)cc1` the inhibition was 28.1% (active).
`CC1CN(CCCOc2ccccc2-c2ccccc2)CC(C)O1` (stereo not drawn) showed an inhibition of 6.39%.
In the case of `c1ccc2c(NC3C4CC5CC(C4)CC3C5)nc(N3CCOCC3)nc2c1` (stereo not drawn), the inhibition is reported as 30.1% (active).
With `NC(N)=N/N=C/c1ccc(OCc2ccc(Cl)cc2Cl)cc1` the inhibition was 30.3% (active).
`Cc1nc(-c2ccccc2)sc1C(=O)/C=C/c1ccccc1` was tested, and the inhibition was 16.5%.
For `COC(=O)c1ccc(C(NC(=O)OCc2ccccc2)/C(C)=C/[C@@H](C)C(=O)NCc2ccc(OC)c(OC)c2)cc1` (stereo partly drawn), the inhibition was 12.9%.
Work on `COc1ccccc1N1CCN(C(=O)CN(Cc2ccc(Cl)cc2)S(C)(=O)=O)CC1` yielded an inhibition of 3.69%.
`CS(=O)(=O)N1CCCC(C(=O)N2CCOCC2)C1` (stereo not drawn) was tested, and the inhibition was 0.64%.
For `Cc1ccc(Cn2c(NC(=O)c3ccco3)nc3ccccc32)cc1`, the inhibition was 24.2% (active).
`CC(=O)OC(C)C[N+](C)(C)C` (stereo not drawn) showed an inhibition of 12.9%.
With `Cc1cc(C(C)(C)C)oc1C(=O)N(CC(=O)NC1CCCC1)Cc1ccc(Cl)cc1` the inhibition was 19.8% (active).
`CCN1CCN(CCNC(=O)c2ccc(/C=C3/Sc4ccccc4N(Cc4cccc(C)c4)C3=O)cc2)CC1` was tested, and the inhibition was 27% (active).
`CCCCn1nc(C(=O)N2CCc3ccccc32)c2ccccc2c1=O` showed an inhibition of 3.7%.
For `CCCOC(=O)c1[nH]c2c(c1C)C(=O)CC(c1cccs1)C2` (stereo not drawn), the inhibition was 16.7%.
`CC(Oc1ccc2ccccc2c1)C(=O)NNC(=S)NC(=O)c1ccco1` (stereo not drawn) was tested, and the inhibition was 10.2%.
In the case of `COc1ccc(CCN(C(=O)COc2ccccc2)c2nc(-c3ccccc3)cs2)cc1OC`, the inhibition is reported as 17.3% (active).
`OCC1(CCc2ccccc2)CCN(Cc2ccc3nsnc3c2)CC1` gave an inhibition of 9.39%.
With `Cc1ccccc1Nc1scc(-c2ccc(Br)cc2)[n+]1-c1ccccc1C` the inhibition was 12.3%.
In the case of `CCc1ccc(CNC(=O)C2CCCN(c3nc4ccccc4o3)C2)cc1` (stereo not drawn), the inhibition is reported as 11%.
`Cc1ccc(N2C(=O)C3N=NN(CC(=O)N4N=C(c5cccc6ccccc56)CC4c4ccccc4)C3C2=O)cc1` (stereo not drawn) showed an inhibition of 5.5%.
For `C/C(=N\NC(=S)NCc1ccccc1)c1ccc(Cl)cc1`, the inhibition was 5.13%.
Work on `Cc1ccc(SCCC(=O)OCC(=O)Nc2ncc(Cl)cc2Cl)cc1` yielded an inhibition of 5.65%.
`Fc1ccc(-c2nnc(CSc3nnc(-c4ccc5c(c4)OCO5)o3)o2)cc1` gave an inhibition of 9.04%.
Work on `COC(=O)C1=C(Nc2ccc(C)cc2)C=C(C)C(C(=O)OC)C1c1ccc(F)cc1` (stereo not drawn) yielded an inhibition of 15.2%.
In the case of `O=C(NCCCN1CCOCC1)c1cnn2c(-c3ccccc3)cc(-c3ccccc3)nc12`, the inhibition is reported as 18.8% (active).
In the case of `O=C(c1cc(-c2ccc(O)cc2)on1)N1CCCc2ccccc21`, the inhibition is reported as 2.92%.
`O=C(CSc1nc2cc3c(cc2c(=O)n1CCC1=CCCCC1)OCO3)NCc1ccco1` showed an inhibition of 2.11%.
In the case of `COc1cccc(CNCCc2c[nH]c3ccccc23)c1OCc1ccccc1F`, the inhibition is reported as 16.7%.
Compound `Oc1ccc(-c2[nH]ncc2-c2nc3ccccc3s2)c(O)c1` has an inhibition of 3.58%.
`Cc1ccc(C(=O)N/C(=C/c2ccc(-c3cccc([N+](=O)[O-])c3)o2)C(=O)NCCCN(C)C)cc1` was tested, and the inhibition was 13.8%.
In the case of `CCCCc1c(O)nc2n(c1=O)CCS2`, the inhibition is reported as 2.74%.
`COc1ccc(C2Nc3ccccc3C(=O)N2Cc2ccccc2)cc1Cn1nnc2ccccc21` (stereo not drawn) showed an inhibition of 8.37%.
With `CCOC(=O)CSc1nc2c(sc(=S)n2CCc2ccccc2)c(=O)n1Cc1ccco1` the inhibition was 14.4%.
Compound `O=C(NCCc1ccc2c(c1)OCCO2)c1cc2ccccc2o1` has an inhibition of 14.6%.
For `CCCCCCCCn1c2c(c(=N)c3c1CCC3)CCCC2`, the inhibition was 44.6% (active).
Work on `COc1ccc(C(=O)CSc2nnc(COc3ccccc3)n2Cc2ccco2)cc1` yielded an inhibition of 6.65%.
